Active and inactive are the calls of the source. Rule for the calls: active = hit-call score of the fitted dose curve at least 0.9, where 1 is the maximum; inactive = score below 0.9.

A word on the AC50: it is the concentration giving half of the maximal activity seen.

Read-out in the assay: Tumor necrosis factor receptor 1 (TNFRSF1A), TNFRSF1A (gene 7132)
The experiment in a line: LTEA_HepaRG_TNFRSF1A: Life Technologies and Expression Analysis (LTEA) Assay for Tumor necrosis factor receptor 1 (TNFRSF1A) using HepaRG (AID 2283535). The following applies: mRNA level, 48 h; actives raise or lower the signal. The method, boiled down: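 Expression of TNFRSF1A in human HepaRG liver cells was measured by qRT-PCR 48 h after chemical dosing (maximum 100 uM). Bidirectional curve fitting used 0.5% DMSO as baseline.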
Consider `COCCOCCO`, for which the compound was called inactive. Same read-out and setting: for `Nc1cc2c3c(c1)C(c1ccccc1)=N[C@@H](NC(=O)c1cccnc1)C(=O)N3CC2` the value was “inactive”; for `CCNc1nc(Cl)nc(NC(C)(C)C)n1`, “inactive”. Turning to `CC(Cl)(Cl)C(=O)O`, the result was inactive. Still for that read-out and setting: for `Cc1cccc(N)c1` the value was “inactive”. Still for that read-out and setting: for `CC(Cc1ccc(OCC(=O)O)cc1)NCC(O)c1csc(C(F)(F)F)n1` (stereo not given) the value was “inactive”; for `CSC(C)(C)C=NO`, “inactive”. On the same count and under the same terms, in the case of `Cc1ccc(N)cc1N` it was “inactive”; in that of `CCOS(=O)(=O)OCC`, “inactive”. As for `CCCCN(CCCC)SN(C)C(=O)Oc1cccc2c1OC(C)(C)C2`, the result was inactive. Same read-out and setting: in the case of `CCOC(=O)c1ccccc1C(=O)OCC` it was “inactive”; in that of `CCCCc1ccccc1`, “inactive”. As to `c1nc[nH]n1`, the outcome was inactive. Regarding `O=P(Oc1ccccc1)(Oc1ccccc1)Oc1ccccc1`, the result was inactive.

For the compound `ClC(Cl)c1ccccc1`, the outcome was inactive. On the same count and under the same terms, for `Cc1ccc([N+](=O)[O-])cc1C` the value was “inactive”; for `O=[N+]([O-])c1ccccc1`, “inactive”. On the same count and under the same terms, for `CN(C)C(=O)Cl` the value was “inactive”. On the same count and under the same terms, in the case of `O=P1(N(CCCl)CCCl)NCCCO1` (stereo not given) it was “inactive”. With `[N-]=[N+]=[N-]`, the half-maximal activity concentration (AC50) is 72.6 µM (active).

In the case of `Nc1ccc(Cl)cc1`, the outcome was inactive.

On to `CCC(C)(C)c1ccc(O)cc1`, for which the call was inactive. As to `c1cc2c3c(cccc3c1)CC2`, the compound was called inactive. For the compound `O=C(O)C1C(C(=O)O)C2(Cl)C(Cl)=C(Cl)C1(Cl)C2(Cl)Cl` (stereo not given), the compound was classed as inactive. Same read-out and setting: in the case of `CCOP(=S)(OCC)SCSCC` it was “inactive”; in that of `c1ccc2c(c1)Nc1ccccc1S2`, “inactive”. With `O=[N+]([O-])c1ccc(Cl)c(Cl)c1`, the compound was classed as inactive. The same measure, in the same setting: for `CCCCCCCc1ccc(O)cc1` the value was “inactive”. As for `CCCCN(CCCC)N=O`, the compound was classed as inactive. As to `CCCN(CCC)c1c([N+](=O)[O-])cc(C(C)C)cc1[N+](=O)[O-]`, the AC50 is 0.0432 µM (active).

These data come from PubChem BioAssay (EPA / NIEHS).
